From PubChem BioAssay (NCI)
“And” between values parts separate entries of the source, which are not always exact repeats. Equal entries are not always repeated. Compounds without any hit were thinned out: in the full panel of roughly 79,000, 15% have a hit. Some compounds were tested as several samples or in several runs, with calls that do not always agree. The source made the active and inactive calls. No stated cut-off is given here; in the data, active means growth inhibition above about 70%; inactive means the rest.

How the values were obtained:
[1] = NCI Yeast Anticancer Drug Screen. Data for the rad52 strain (AID 147);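 further: 0% = growth of vehicle-treated control cultures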; conditions: S. cerevisiae rad52 mutant growth inhibition, stronger effect = higher value
In short: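 Vehicle-treated cultures served as the reference for growth inhibition of compound-exposed yeast bearing a DNA repair mutation.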

[2] = NCI Yeast Anticancer Drug Screen. Data for the wt1 strain (AID 149);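 further: 0% = growth of vehicle-treated wt1 cultures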; conditions: S. cerevisiae wt1 strain (SPY 50644) growth inhibition, stronger effect = higher value
In short: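 wt1 yeast, compound-treated; % growth inhibition vs vehicle control.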

[3] = NCI Yeast Anticancer Drug Screen. Data for the rad50 strain (AID 155);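 further: 0% = growth of vehicle-only cultures of the same strain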; conditions: S. cerevisiae rad50 strain growth inhibition, stronger effect = higher value
In short: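 Genetically altered yeast (DNA repair pathway); compound treatment; growth inhibition vs vehicle ctrl.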

[4] = NCI Yeast Anticancer Drug Screen. Data for the mec2-1 strain (AID 157); conditions: S. cerevisiae mec2-1 strain, stronger effect = higher value
In short: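 Vehicle-treated cultures served as reference for growth inhibition of compound-exposed mec2-1 yeast.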

[5] = NCI Yeast Anticancer Drug Screen. Data for the rad14 strain (AID 159);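 further: 0% = growth of vehicle-treated control cultures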; conditions: S. cerevisiae rad14 strain growth inhibition, stronger effect = higher value
In short: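 Test compounds were applied to a repair-deficient yeast strain. Its growth was then compared with that of cultures given vehicle alone, and inhibition was expressed relative to those controls.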

[6] = NCI Yeast Anticancer Drug Screen. Data for the sgs1 mgt1 strain (AID 161);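 further: 0% = growth of cultures given vehicle only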; conditions: S. cerevisiae sgs1 mgt1 strain, stronger effect = higher value
In short: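 Read-out: growth inhibition vs vehicle controls. Cells: mutant yeast strain deficient in DNA damage repair.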

[7] = NCI Yeast Anticancer Drug Screen. Data for the CLN2oe strain (AID 163);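 further: 0% = growth of vehicle-only control cultures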; conditions: S. cerevisiae CLN2oe strain, stronger effect = higher value
In short: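 Inhibition relative to vehicle-treated yeast is reported. Cells: strain with genetic alteration in cell-cycle control, grown with compound.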

[8] = NCI Yeast Anticancer Drug Screen. Data for the cln2 rad14 strain (AID 165);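 further: 0% = growth equal to vehicle treated cultures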; conditions: S. cerevisiae cln2 rad14 strain, stronger effect = higher value
In short: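 Each compound was tested on cln2 rad14 yeast. Inhibition of growth was calculated against vehicle-exposed controls.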

[9] = NCI Yeast Anticancer Drug Screen. Data for the bub3 strain (AID 167); conditions: S. cerevisiae bub3 mutant strain, stronger effect = higher value
In short: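 Yeast carrying a defined mutation is treated with each compound, and growth is compared with that of vehicle-exposed cells to give inhibition.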

[10] = NCI Yeast Anticancer Drug Screen. Data for the wt2 strain (AID 169);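 further: 0% = growth of vehicle-treated yeast cultures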; conditions: S. cerevisiae wt2 strain growth inhibition, stronger effect = higher value
In short: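 Inhibition of yeast growth was determined after compound treatment, normalised to controls receiving only vehicle.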

[11] = NCI Yeast Anticancer Drug Screen. Data for the mlh1 strain (AID 171);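 further: 0% = growth of vehicle-treated control cultures of the same strain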; conditions: S. cerevisiae mlh1 strain growth inhibition, stronger effect = higher value
In short: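 Vehicle-normalised growth inhibition of a repair- or checkpoint-altered yeast strain following compound treatment.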

[12] = NCI Yeast Anticancer Drug Screen. Data for the sgs1 strain (AID 173);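 further: 0% = growth of vehicle-only control cultures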; conditions: S. cerevisiae sgs1 mutant, stronger effect = higher value
In short: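 Screen format: yeast with repair or checkpoint alterations, compound exposure, growth read relative to vehicle.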

[13] = NCI Yeast Anticancer Drug Screen. Data for the mlh1 rad18 strain (AID 175); conditions: S. cerevisiae mlh1 rad18 strain growth inhibition, stronger effect = higher value
In short: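 Vehicle-treated cultures served as the reference for growth inhibition in a yeast strain carrying DNA damage repair alterations exposed to each compound.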

[14] = NCI Yeast Anticancer Drug Screen. Data for the rad18 strain (AID 177); conditions: S. cerevisiae rad18 mutant growth inhibition, stronger effect = higher value
In short: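 Test articles were incubated with altered yeast defective in DNA damage repair. Results are given as inhibition of growth versus vehicle.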

[15] = NCI Yeast Anticancer Drug Screen. Data for the rad50EPP+ strain (AID 151);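 further: 0% = growth of vehicle-treated control cultures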; conditions: S. cerevisiae rad50 mutant strain, stronger effect = higher value
In short: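 In this screen, rad50EPP+ yeast were exposed to compounds. Growth inhibition was scored against vehicle-treated controls.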

[16] = NCI Yeast Anticancer Drug Screen. Data for the mgt1 strain (AID 153); conditions: S. cerevisiae mgt1 mutant growth inhibition, stronger effect = higher value
In short: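 mgt1 strain exposed; growth vs vehicle control recorded as inhibition.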

[17] = at 5.0 µM (retest, dose inferred, filed as 0.5)
[18] = at 50.0 µM (retest, dose inferred, filed as 5.0)

Measured: growth inhibition

O=[N+]([O-])c1ccc(C=Cc2ccccc2)cc1.[C-]#[O+].[C-]#[O+].[C-]#[O+].[Cr]
inactive: [1]; at 1.2 µM 8% | [1]; at 3.7 µM 28% | [2]; at 1.2 µM -2% | [2]; at 3.7 µM -1% | [2]; at 11.0 µM 1% | [2]; at 33.0 µM 65% | [3]; at 1.2 µM 6% | [3]; at 3.7 µM 18% | [3]; [17] 39% | [3]; at 11.0 µM 54% | [4]; at 1.2 µM 0% | [4]; at 3.7 µM 1% | [4]; [17] 5% | [4]; at 11.0 µM 8% | [5]; at 1.2 µM 3% | [5]; at 3.7 µM 12% | [5]; at 11.0 µM 53% | [6]; [17] 44% | [6]; at 50.0 µM 66% | [7]; at 1.2 µM -3% | [7]; at 3.7 µM -9% | [7]; at 11.0 µM -16% | [7]; at 33.0 µM 69% | [8]; [17] 10% | [9]; at 1.2 µM 2% | [9]; at 3.7 µM 10% | [9]; [17] -19% | [9]; at 11.0 µM 2% | [9]; at 33.0 µM 67% | [9]; at 50.0 µM 69.5% | [10]; at 1.2 µM -1% | [10]; at 3.7 µM -1% | [10]; at 11.0 µM 7% | [11]; at 1.2 µM -1% | [11]; at 3.7 µM -1% | [11]; at 11.0 µM 9% | [11]; at 33.0 µM 65% | [12]; at 1.2 µM 9% | [12]; at 3.7 µM 30% | [12]; at 11.0 µM 66% | [13]; [17] 68% | [13]; at 50.0 µM 62.1%
active: [1]; at 11.0 µM 70% | [1]; at 33.0 µM 88% | [1]; at 100.0 µM 82% | [2]; at 100.0 µM 79% | [3]; at 33.0 µM 83% | [3]; [18] 95% | [3]; at 50.0 µM 76.9% | [3]; at 100.0 µM 79% | [4]; at 33.0 µM 71% | [4]; [18] 86% | [4]; at 50.0 µM 79.8% | [4]; at 100.0 µM 72% | [5]; at 33.0 µM 83% | [5]; at 100.0 µM 82% | [6]; [18] 95% | [7]; at 100.0 µM 70% | [8]; [18] 91% | [8]; at 50.0 µM 70.9% | [9]; [18] 91% | [9]; at 100.0 µM 82% | [10]; at 33.0 µM 80% | [10]; at 100.0 µM 83% | [11]; at 100.0 µM 71% | [12]; at 33.0 µM 91% | [12]; at 100.0 µM 88% | [13]; [18] 96% | [14]; at 1.2 µM 70% | [14]; at 3.7 µM 93% | [14]; at 11.0 µM 94% | [14]; at 33.0 µM 89% | [14]; at 100.0 µM 86%

COc1ccc([N+]2=NC(c3ccc([N+](=O)[O-])cc3)=NN(c3ccccc3)C2)cc1
78.8% (active) and 63.6% (inactive): [6]; at 50.0 µM
93% (active) and 41% (inactive): [16]; at 100.0 µM
91% (active) and 63% (inactive): [5]; at 100.0 µM
inactive: [15]; at 1.2 µM -10% and -9% | [15]; at 3.7 µM -4% and -5% | [15]; at 11.0 µM 3% and 4% | [15]; at 33.0 µM 32% and 9% | [16]; at 1.2 µM -1% | [16]; at 3.7 µM -2% and -6% | [16]; at 11.0 µM -1% and 2% | [16]; at 33.0 µM 43% and -6% | [3]; at 1.2 µM -6% and -5% | [3]; at 3.7 µM -16% | [3]; [17] 8% and 7% | [3]; at 11.0 µM -17% and -13% | [3]; at 33.0 µM 34% and 11% | [3]; [18] 52% and 31% | [4]; at 1.2 µM -5% and -1% | [4]; at 3.7 µM -5% and -2% | [4]; [17] -10% and -3% | [4]; at 11.0 µM -5% and 1% | [4]; at 33.0 µM 6% and 5% | [4]; [18] 21% and 4% | [5]; at 1.2 µM 2% | [5]; at 3.7 µM 1% | [5]; at 11.0 µM 4% and 2% | [5]; at 33.0 µM 14% and 9% | [6]; [17] 2% and -1% | [6]; [18] 22% and 50% | [7]; at 1.2 µM 0% and 5% | [7]; at 3.7 µM -3% and 0% | [7]; at 11.0 µM -7% and 4% | [7]; at 33.0 µM 21% and 9% | [8]; [17] 5% and -13% | [8]; [18] 48% and 43% | [8]; at 50.0 µM 51% and 38.8% | [9]; at 1.2 µM 5% and 1% | [9]; at 3.7 µM 17% and 4% | [9]; [17] 15% and 17% | [9]; at 11.0 µM 17% and 9% | [9]; at 33.0 µM 35% and 5% | [10]; at 1.2 µM 0% and 1% | [10]; at 3.7 µM -1% | [10]; at 11.0 µM -2% | [10]; at 33.0 µM 27% and 7% | [11]; at 1.2 µM 0% | [11]; at 3.7 µM -2% and -3% | [11]; at 11.0 µM -1% and -3% | [11]; at 33.0 µM 14% and 16% | [12]; at 1.2 µM -2% and -3% | [12]; at 3.7 µM 3% and -1% | [12]; at 11.0 µM 8% | [12]; at 33.0 µM 48% and 42% | [13]; [17] 4% and 9% | [13]; [18] 67% and 51% | [14]; at 1.2 µM -8% and -5% | [14]; at 3.7 µM -2% and -3% | [14]; at 11.0 µM 12% and 15% | [14]; at 33.0 µM 34% and 33%
90% (active) and 56% (inactive): [9]; at 100.0 µM
82% (active) and 58% (inactive): [15]; at 100.0 µM
92% (active) and 59% (inactive): [11]; at 100.0 µM
92% (active) and 50% (inactive): [4]; at 100.0 µM
active: [3]; at 50.0 µM 78.3% and 73.8% | [3]; at 100.0 µM 90% and 88% | [4]; at 50.0 µM 75.2% and 70.8% | [7]; at 100.0 µM 90% and 70% | [9]; [18] 84% and 88% | [9]; at 50.0 µM 90.5% and 91.4% | [10]; at 100.0 µM 93% | [12]; at 100.0 µM 93% and 92% | [13]; at 50.0 µM 87.9% and 86.3% | [14]; at 100.0 µM 90% and 87%

CCN(CC)CC.CCOc1ccc(NC(=O)N=C=[N-])cc1.[CH-]1CCCCC1.[CH-]1CCCCC1.[CH-]1CCCCC1.[Cl-].[Sn+4]
active: [3]; [17] 99% | [3]; [18] 99% | [3]; at 50.0 µM 87.2% | [4]; [17] 100% | [4]; [18] 99% | [4]; at 50.0 µM 88.4% | [6]; [17] 99% | [6]; [18] 99% | [6]; at 50.0 µM 90.2% | [8]; [17] 99% | [8]; [18] 99% | [8]; at 50.0 µM 89.5% | [9]; [17] 99% | [9]; [18] 99% | [9]; at 50.0 µM 89.2% | [13]; [17] 99% | [13]; [18] 99%

CC(C)(Br)C(=O)C(Br)Br
active: [3]; [17] 97% | [3]; [18] 99% | [3]; at 50.0 µM 86.3% | [4]; [17] 100% | [4]; [18] 99% | [4]; at 50.0 µM 89% | [6]; [17] 98% | [6]; [18] 99% | [6]; at 50.0 µM 89.7% | [8]; [17] 95% | [8]; [18] 99% | [8]; at 50.0 µM 88.8% | [9]; [17] 100% | [9]; [18] 99% | [9]; at 50.0 µM 88.7% | [13]; [17] 98% | [13]; [18] 98%

C/C(=N\N=C(/[Se])N1CC2CCC(CC2)C1)c1ccccn1
inactive: [3]; [17] 62% | [4]; [17] 40% | [6]; [17] 53% | [8]; [17] 32% | [8]; [18] 65% | [9]; [17] 51% | [13]; [17] 64%
active: [3]; [18] 79% | [3]; at 50.0 µM 87.5% | [4]; [18] 80% | [4]; at 50.0 µM 90.2% | [6]; [18] 73% | [6]; at 50.0 µM 89.5% | [8]; at 50.0 µM 85.2% | [9]; [18] 81% | [9]; at 50.0 µM 90.3% | [13]; [18] 84%
